# Experimental data from ChEMBL document CHEMBL4513216, “Probing the Open Global Health Chemical Diversity Library for Multistage-Active Starting Points for Next-Generation Antimalarials” (ACS Infect Dis, 2020).
# In all, about 69,000 compounds went through this assay and about 8,600 (12%) showed an effect of 50% or more. What follows is part of a selection rich in strong results, with near analogues and random picks from the rest.
# Test system: Plasmodium berghei
# Assay: Screen against P. berghei liver stage (PbLuc), transformed with Luciferase, at 10uM
# Type: functional, HepG2
# Settings: tested at 10 uM
row,Structure (SMILES),INHIBITION [%]
1,O=C(C1CCCCC1)N1CCCC2(CCN(c3cnccn3)CC2)C1,-2.35
2,CC(=O)c1cnc(N(C)Cc2cc(C)cc(C)n2)nc1C,28.5
3,COC1COC2(CCN(C(=O)c3cscn3)CC2)C1 (stereo not given),53.9
4,CN1C[C@@H]2CN(Cc3ccsc3)CCC[C@]2(C(=O)O)C1,-64.1
5,Cc1cccc(N2CCN(C(=O)CCc3c(C)noc3Cl)CC2)c1,45.7
6,O=C(NCCCn1nc2ccccn2c1=O)NCC(C1CC1)C1CC1,-20
7,Cn1cccc1C(=O)N1CCn2nnc(COc3cccnc3)c2C1,-6.21
8,COc1ccccc1C(O)CNc1c(C#N)c(=O)n(C)c(=O)n1C (stereo not given),46.2
9,C=C(C)CN1CCC(NC(=O)NCCc2ccc(N(C)C)cc2)CC1,55.4
10,COc1cccc(OC2CN(C(=O)C3CCCN(C(=O)N(C)C)C3)C2)c1 (stereo not given),42.6
11,Cc1cnn(CC(C)NCc2nc(-c3ccco3)no2)c1 (stereo not given),53.5
12,CCOc1ccc(C(=O)N(C)Cc2nccn2CC(F)(F)F)cc1,21.7
13,CCc1nc(CNCC2CCCN2c2cccnn2)no1 (stereo not given),23.4
14,CCc1cc(CN(Cc2cccnc2)C2CN3CCC2CC3)on1 (stereo not given),28.5
15,CCS(=O)(=O)N1CCC2(CCN(Cc3nccs3)CC2)CC1,26.5
16,Cc1ccc(C2CCCN2S(=O)(=O)N(C)Cc2cnccn2)o1 (stereo not given),37.9
17,O=C(c1ccc2occc2c1)N1CCC(C(=O)O)(n2cccn2)CC1,60
18,COc1ccc(CCNC(=O)NCc2cccc(C(N)=O)c2)cc1OC,37.4
19,Cc1ccc(C(=O)N2CCCCC2CN(C)C)cc1 (stereo not given),21.8
20,COc1cc2cc(C(=O)NCCC(=O)O)n(C)c2c(OC)c1OC,11
21,c1ncn(CC2CN(CC3CCCCC3)CCO2)n1 (stereo not given),25.4
22,O=C(NCC1CCCO1)c1nc2c(s1)CCCN2Cc1ccccc1 (stereo not given),-57.7
23,O=S(=O)(c1c(N2CCCC2)ccc2nonc12)N1CCCC1,17.7
24,Cc1csc(CN(C)CCOc2ccccc2)n1,-4.23
25,O[C@@H]1CN(Cc2cnccn2)C[C@H]1Oc1ccccc1,-10.5
26,COc1cccc2[nH]c(C(=O)N3CCNCC3C(N)=O)cc12 (stereo not given),12.285
27,Cc1ncnc2c1CCN(Cc1cccs1)CC2,-33
28,CCC(C)CNC(=O)[C@@H]1CCCN1c1nccc(Nc2ccccc2)n1 (stereo not given in full),13.5

row,Structure (SMILES),INHIBITION [%]
1,CCOCCCNC(=O)C1(C)CCC(=O)N1c1ccccc1OC (stereo not given),32.1
2,CSc1cccc(CN2CCn3nc(CNC(C)=O)cc3C2)c1,8.38
3,Cc1ccc(-c2noc([C@@H]3C[C@H](NC(=O)NC(C)C)CN3C)n2)cc1,23
4,COCC1CN(Cc2ccoc2)Cc2nnn(C)c21 (stereo not given),-6.21
5,Cc1nc(C)n(CC2CCCN(Cc3nnc(-c4ccco4)o3)C2)n1 (stereo not given),-0.79
6,Cn1cc(CN2CCCC3(CCCCN3S(C)(=O)=O)C2)cn1 (stereo not given),18.3
7,Cc1ccccc1COCCOCn1c(C)cc(=O)[nH]c1=O,51.3
8,NC(=O)C(CNC(=O)Cc1ccc(F)cc1)Cc1ccc(F)cc1 (stereo not given),29.2
9,CCn1cc(Br)c(C(=O)NCc2ccc(F)cc2)n1,-34
10,COC(=O)c1c(Cl)c(C2CC2)nc2onc(C)c12,47.2
11,Cc1cccc(N2CCC(N3CCC4(CCCNC4=O)C3)CC2)c1C (stereo not given),32.7
12,CCn1cc(CN2CCC(C3CCN(C)CC3)CC2)cc1C#N,66.1
13,O=C(CCCN1CCCCC1)NC(C(=O)O)c1ccc(Cl)cc1 (stereo not given),6.11
14,Cc1nn(C)c(Cl)c1C1CCCN1CC(=O)N1CCOCC1 (stereo not given),33.6
15,Cc1cccc(C(=O)NCCCN2CCc3ccccc3C2)c1C,21.5
16,CN(C)C(=O)c1cccc(CN2CCOC(Cn3cccn3)C2)c1 (stereo not given),-2.33
17,CN1CCCN(c2ccc(F)cc2CNC(=O)c2cccnc2)CC1,-12.2
18,CN(C)CCN1CCO[C@@H]2CN(C(=O)Cc3ccsc3)CC[C@@H]2C1,51.2
19,CCOCCN1C[C@@H]2CCCO[C@@H]2[C@H](NC(=O)c2cnoc2C)C1,32.1
20,Cc1c(C(C)NC2CCN(C(C)C)CC2)cnn1-c1ccc(F)cc1F (stereo not given),46.9
21,Cn1cccc1C(=O)N1CCc2ccc(=O)n(C)c2CC1,21.4
22,Cn1c(CCNc2nccnc2C#N)nc2cc(Cl)ccc21,32.3
23,NC(=O)CC1c2cccnc2C(=O)N1Cc1ccccc1 (stereo not given),-16.4
24,Cc1nnc(CN2CCN(CCOc3ccccc3C#N)CC2)n1C,21.2
25,NC(=O)C1(Cc2ccc(-c3ccccc3)cc2)CCCNC1 (stereo not given),-0.232
26,Nc1nc2c(c(NC(=O)Nc3cccc(Cl)c3)n1)CCCC2,88.8
27,CC(C)Sc1ncccc1C(=O)NCc1ccc(O)cc1,60.7
